Values joined by “and” are separate entries in the source; they are usually repeats but may differ in a detail not shown here. Equal entries are not always repeated. Screen size: about 5,500 compounds; about 2,000 (36%) were called active. Not shown: some 18% with an inconclusive outcome. Cut-off read from the data, not from the text of the source: active = normalized growth mostly below about 0.91 (no sharp cut-off); inconclusive = no clear call, values can overlap the other calls; inactive = mostly above about 0.92. Some of the results follow.
Experiment: chemical genetic growth profiling, strain panel (AID 1159580);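 note: tested at 20 µM; growth read once vehicle control cultures reached saturation at 30 °C; 1 = growth at the plate median or of vehicle wells; lower values mean less growth of the strain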
Details: S. cerevisiae deletion strains, growth OD

Measured: normalized growth

O=C1CCC(N2C(=O)c3ccccc3C2=O)C(=O)N1 (stereo unspecified)
inactive: locus YAL013W, strain DEP1, active compounds read low 1.02 and 0.99 | locus YAL021C, strain ccr4, active compounds read low 0.999 | locus YAL026C, strain drs2, active compounds read low 1.01 | locus YAL030W, strain snc1, active compounds read low 1.01 | locus YAL040C, strain CLN3, active compounds read low 1.01 | locus YBL061C, strain skt5, active compounds read low 1.02 | locus YBR009C, strain hhf1, active compounds read low 1.03 | locus YBR021W, strain FUR4, active compounds read low 0.995 | locus YBR023C, strain chs3, active compounds read low 1.03 | locus YBR171W, strain sec66, active compounds read low 1.02 | locus YBR229C, strain ROT2, active compounds read low 1.01 | locus YBR231C, strain swc5, active compounds read low 1.01 | locus YBR279W, strain paf1, active compounds read low 1.03 | locus YCL011C, strain gbp2, active compounds read low 1.03 | locus YCL016C, strain dcc1, active compounds read low 1.03 | locus YCL029C, strain bik1, active compounds read low 0.989 | locus YCL061C, strain MRC1 (second series), active compounds read low 1 | locus YCL061C, strain MRC1, active compounds read low 1.01 | locus YCL069W, strain vba3, active compounds read low 1.02 | locus YCR088W, strain abp1, active compounds read low 1.01 | locus YDL005C, strain med2, active compounds read low 1.01 | locus YDL035C, strain GPR1, active compounds read low 1.02 | locus YDL040C, strain nat1, active compounds read low 1.02 | locus YDL074C, strain BRE1, active compounds read low 1.01 | locus YDL101C, strain DUN1, active compounds read low 1.02 | locus YDL134C, strain PPH21, active compounds read low 1.01 | locus YDL185W, strain tfp1, active compounds read low 0.99 | locus YDL192W, strain arf1, active compounds read low 0.992 | locus YDR001C, strain nth1, active compounds read low 1.02 | locus YDR069C, strain doa4, active compounds read low 1.02 | locus YDR101C, strain arx1, active compounds read low 0.971 | locus YDR137W, strain rgp1, active compounds read low 1.01 | locus YDR150W, strain NUM1, active compounds read low 1.01 | locus YDR159W, strain sac3, active compounds read low 0.974 | locus YDR162C, strain NBP2, active compounds read low 1.04 | locus YDR195W, strain ref2 0.977 | locus YDR297W, strain sur2, active compounds read low 1.01 | locus YDR318W, strain mcm21, active compounds read low 0.977 | locus YDR334W, strain swr1, active compounds read low 1.02 | locus YDR335W, strain msn5, active compounds read low 1.02 | locus YDR363W, strain ESC2, active compounds read low 1 | locus YDR388W, active compounds read low 0.991 | locus YDR392W, strain spt3, active compounds read low 0.958 | locus YDR502C, strain sam2, active compounds read low 0.981 | locus YEL003W, strain gim4, active compounds read low 1.02 | locus YEL037C, strain rad23, active compounds read low 1.02 | locus YEL061C, strain CIN8 (second series), active compounds read low 1.02 | locus YEL061C, strain CIN8, active compounds read low 1.01 | locus YER002W, strain NOP16, active compounds read low 1.01 | locus YER015W, strain faa2, active compounds read low 1.02 | locus YER016W, strain bim1, active compounds read low 1 | locus YER110C, active compounds read low 0.99 | locus YER111C, strain swi4, active compounds read low 1.02 | locus YER155C, strain BEM2 (second series), active compounds read low 0.998 | locus YER155C, strain BEM2, active compounds read low 1 | locus YER167W, strain BCK2, active compounds read low 1.01 | locus YFR010W, strain ubp6, active compounds read low 1.02 | locus YGL078C, strain dbp3, active compounds read low 0.997 | locus YGL086W, strain mad1, active compounds read low 0.985 | locus YGL167C, strain pmr1, active compounds read low 1.02 | locus YGL173C, strain kem1, active compounds read low 1.01 | locus YGL227W, strain vid30, active compounds read low 1.02 | locus YGL240W, strain doc1, active compounds read low 0.986 | locus YGL248W, strain PDE1, active compounds read low 1.01 | locus YGL253W, strain hxk2, active compounds read low 1.01 | locus YGR078C, strain PAC10, active compounds read low 1.02 | locus YGR135W, strain pre9, active compounds read low 0.988 | locus YGR229C, strain SMI1, active compounds read low 1.04 | locus YGR252W, strain gcn5, active compounds read low 0.969 | locus YHR013C, strain ard1, active compounds read low 1.04 | locus YHR027C, strain rpn1, active compounds read low 1.01 | locus YHR030C, strain SLT2, active compounds read low 1 and 0.974 | locus YHR079C, strain IRE1 (second series), active compounds read low 0.981 | locus YHR079C, strain IRE1, active compounds read low 0.971 | locus YHR094C, strain hxt1, active compounds read low 0.994 | locus YHR129C, strain ARP1, active compounds read low 1 | locus YHR142W, strain chs7, active compounds read low 1.04 | locus YHR200W, strain rpn10, active compounds read low 0.986 | locus YIL066C, strain RNR3, active compounds read low 1.01 | locus YIL073C, strain SPO22, active compounds read low 1.01 | locus YIL125W, strain kgd1, active compounds read low 0.997 | locus YIR030C, strain dcg1, active compounds read low 0.994 | locus YJL092W, strain hpr5, active compounds read low 1.02 | locus YJL095W, strain BCK1 (second series), active compounds read low 1.02 | locus YJL095W, strain BCK1, active compounds read low 1.01 and 0.98 | locus YJL115W, strain asf1, active compounds read low 1.01 | locus YJL129C, strain trk1, active compounds read low 1.03 | locus YJL134W, strain LCB3, active compounds read low 1.01 | locus YJL154C, strain vps35, active compounds read low 1.01 | locus YJL164C, strain tpk1, active compounds read low 1.03 | locus YJL166W, strain qcr8, active compounds read low 1.03 | locus YJL168C, strain set2, active compounds read low 0.991 | locus YJL187C, strain SWE1 (second series), active compounds read low 1.01 | locus YJL187C, strain SWE1, active compounds read low 1.01 | locus YJR043C, strain POL32, active compounds read low 0.979 | locus YJR066W, strain TOR1, active compounds read low 0.951
